Screen size: about 2,200 compounds; about 530 (24%) were called active. A selection follows. Measured potencies and affinities stand elsewhere. A number with no mark means an inactive call.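 Rule for the calls: active = inhibition above a set limit at one or more concentrations of the dose series; inactive = inhibition under that limit at every dose.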

The assay is described as follows: S. Typhimurium nonspecific reporter signal inhibition – Salmonella Typhimurium, GFP fluorescence, counter-screen for PhoP regulon inhibitor project, dose response (AID 2401).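 Note: S. typhimurium with Mg-insensitive nmpC-GFP reporter grown at 10 µM Mg2+; drop in reporter fluorescence reflects general culture growth inhibition.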 The following applies: 4 h; series mostly up to 150 µM; inhibition: at the top concentration. (The purpose of a counterscreen is to sort out artefacts and off-target activity.)
Usually inhibition stands for the change of the read-out against control, counted positive when it falls. In the case of `COC(=O)C1=C(C)N(C)C(=O)/C1=C\c1ccco1`, the “inhibition” value is -21.4%. As for `O=C(COc1ccccc1)NC(=S)Nc1ccc2c3c(cccc13)CC2`, the figure is -2.5%; as for `Cc1ccc(C(=O)CSc2ncnc3sc4c(c23)CCCC4)cc1`, -20.6%. The same measure for `COc1ccc(N2CCN(C(=O)CN(c3cccc(Br)c3)S(C)(=O)=O)CC2)cc1`: -21.7%. As for `O=C(/C=C/c1ccco1)Oc1cc(Br)cc(/C=N/NC(=O)c2ccccc2O)c1`, the figure is 17.5%; as for `CCN1CCN(C(=O)c2ccc3c(=O)n(Cc4ccccc4OC)c(=S)[nH]c3c2)CC1`, -4.23%.

With `Cc1cc(C)nc(Nc2ccc(N3CCCC3)cc2)n1`, the “inhibition” value was 32.9%.

With `O=C(NCCc1ccccc1)c1ccc2nc(-c3ccco3)c(-c3ccco3)nc2c1`, the “inhibition” value was -46.4%.

On to `Clc1ccc(OCCn2ccnc2)c(Br)c1`, for which the “inhibition” value is 18.4%.

For `O=C(NC1CCN(C(=O)N2c3ccccc3Sc3ccccc32)CC1)c1ccco1`, the “inhibition” value was 8.29%.

`CCn1c2ccccc2c2cc(C3N=C(N)Nc4nc5ccccc5n43)ccc21` (stereo not drawn): the “inhibition” value was -8.32%. As for `O=C(CN1CCN(c2ccccn2)CC1)Nc1ccc(Oc2ccccc2)cc1`, the figure is -14.2%.

For `COc1ccc(OC)c(C2=Nn3c(nnc3-c3cc(OC)c(OC)c(OC)c3)SC2)c1`, the “inhibition” value is -10.9%. The same measure for `O=C1CCCc2nc(N3CCN(Cc4ccccc4)CC3)ncc21`: 13.7%; for `COc1ccc(Nc2sc(C(=O)Nc3cccc(Cl)c3)c(N)c2C(=O)Nc2ccccc2OC)cc1`: 5.71%; for `O=S(=O)(c1ccc(F)c2ccccc12)N1CCCCC1`: -2.06%. As for `Cn1ccnc1SCC(=O)Nc1sccc1C#N`, the “inhibition” value is -22%. As for `Cn1cc(C(CC(=O)O)C(=O)O)c2ccccc21` (stereo not drawn), the figure is -32.7%; as for `c1ccc2c(N3CCCCCC3)nc(-c3ccncc3)nc2c1`, 9.59%. As for `CCOC(=O)c1cnc2ccc(OCC)cc2c1N1CCN(c2ccccc2)CC1`, the figure is -17.9%; as for `Cc1ccc(NC(=O)CCCSc2nc3ccccc3[nH]2)cc1`, 13.2%. Consider `CCN(CCO)Cc1csc2ccccc12`, for which the “inhibition” value was 12%. The same measure for `CC(C)CCNC(=O)C12CN(Cc3ccccc3)CC1C(c1cccc([N+](=O)[O-])c1)=NO2` (stereo not drawn): -30.9%; for `CCCn1c(NCc2c[nH]c3ccccc23)nc2ccccc21`: -21.9%; for `COc1ccc(-c2cc(C(=O)Nc3ccc(S(=O)(=O)Nc4ncccn4)cc3)c3ccccc3n2)cc1`: -23.9%. With `Nc1nc(C2CCCCC2)cs1`, the “inhibition” value was -27.9%. The same measure for `Clc1ccc(-n2ncc3c(NCc4cccs4)ncnc32)cc1`: -7.96%; for `CC(C)Cc1nc2ccc(N)cc2[nH]1`: -29.5%.

On to `COc1cccc(-c2nnc3sc(-c4ccc(C)cc4)nn23)c1`, for which the “inhibition” value was -21.6%. As for `Cc1nc2c(C(=O)NCCC(C)C)c[nH]n2c(=O)c1Cc1ccccc1F`, the figure is -6.91%; as for `CC(C)(C)NC(=O)CSc1nnc(-c2ccncc2)o1`, -18.5%; as for `CCCCCCC(=O)N(O)C1CC(=O)N(c2ccc(C)cc2)C1=O` (stereo not drawn), -0.7%. On to `O=C(c1ccco1)[C@@H]1[C@@H]2C(=O)N(c3ccc(F)cc3)C(=O)[C@@H]2[C@H]2C=Cc3ccccc3N21`, for which the “inhibition” value was 30.5%.

As to `CCC(=O)NC1=C(NC(C)c2ccccc2)C(=O)c2ccccc2C1=O` (stereo not drawn), the “inhibition” value is -23.7%. The same measure for `O=S(=O)(c1ccc(NC(=S)Nc2ccc3c(c2)OCO3)cc1)N1CCOCC1`: -22.1%; for `Nc1ccc(N(c2ccccc2)c2ccc(N)cc2)cc1`: 12.5%.

Turning to `CSc1nsc(SCC(=O)Nc2ccc(C(C)=O)cc2)n1`, the “inhibition” value was -12.8%. As for `O=C(Cc1cccs1)N(c1ccccc1)C1C=CS(=O)(=O)C1` (stereo not drawn), the figure is -20.5%. As for `O=C(OCC(=O)c1ccc(S(=O)(=O)N2CCCC2)cc1)C1=COCCO1`, the figure is 22.7%; as for `NNC(=S)Nc1ccc(Cl)cc1`, 10.3%. As for `COc1ccc2cc(C#N)c(NC(C)C)nc2c1`, the “inhibition” value was -8.85%. On to `NC(=S)c1cc2ccc(O)cc2oc1=O`, for which the “inhibition” value was 30.4%. Take `Cc1ccc(NC(=S)NCCc2ccccc2)c(C)c1`: the “inhibition” value is -16.9%.

`CNC(=O)CSc1nnc(-c2cccnc2)n1CCc1ccccc1`: the “inhibition” value is 0.94%.

Take `COc1nc(N(c2ccccc2)c2ccccc2)nc(-n2ccnc2)n1`: the “inhibition” value was -6.59%.

With `COc1cc(CNc2ccc(CNc3ncn[nH]3)cc2)ccc1OCc1ccccc1`, the “inhibition” value was -34.7%. As for `CCc1cccc(NC(=O)CCCSc2nc3ccccc3[nH]2)c1`, the figure is 14.9%.

With `CC(C)Nc1cc(C(F)(F)F)nc(-c2ccccn2)n1`, the “inhibition” value is -23.6%. As for `O=C1c2ccccc2C(=O)N1Cc1nc(-c2ccccn2)no1`, the figure is -21.6%; as for `S=c1nc(-c2ccccc2)oc2c1CCCC2`, 23%. Consider `c1ccc(-c2ncnc3nc4n(c23)CCC4)cc1`, for which the “inhibition” value was -18.3%. On to `O=C(Nc1cccc2ccccc12)OC1C=CS(=O)(=O)C1` (stereo not drawn), for which the “inhibition” value was 12.5%. The same measure for `Cc1cccc(-n2c(SCC(N)=O)nc3c(c2=O)C2(CCCC2)Cc2ccccc2-3)c1`: 0.99%; for `COc1ccc(Nc2nc(-c3cccc([N+](=O)[O-])c3)nc3ccccc23)cc1`: -12.1%. `C=CCSc1nnc(-c2ccc(Cl)cc2Cl)o1`: the “inhibition” value is -25.1%. Turning to `c1ccc(-c2nnc(SCCC3OCCCO3)o2)cc1`, the “inhibition” value was -18.6%. The same measure for `COc1ccc(S(=O)(=O)n2nc(OC(=O)c3ccccc3Br)cc2N)cc1`: 10.2%; for `COc1ccc(N(C(=O)CCl)C(C(=O)NCCc2ccccc2)c2cccs2)cc1` (stereo not drawn): -12%; for `CCC(=O)c1ccc(OCC(O)CNCc2ccc(F)cc2)cc1` (stereo not drawn): 11.7%. As for `COc1cccc(OCC(O)CN2CCN(c3ccccn3)CC2)c1` (stereo not drawn), the “inhibition” value is -25.8%.

On to `COc1ccc(C2=C(Nc3ccc(C)cc3)c3ccccc3C2=O)cc1`, for which the “inhibition” value is 9.64%. As to `COc1ccc(NC2=Nc3cccc4cccc2c34)cc1`, the “inhibition” value is -15.2%. For the compound `Cc1cc(Nc2ccccc2)nc2cc(O)ccc12`, the “inhibition” value was 6.85%. With `Cc1cc(=O)oc2cc(OCC(O)CN3CCc4ccccc4C3)ccc12` (stereo not drawn), the “inhibition” value was 32.7%. As for `C=CCN(C(=O)c1cccc(S(=O)(=O)N2CCN(C)CC2)c1)c1nc(-c2ccccc2)cs1`, the figure is -26.1%; as for `O=C(O)CCc1nnc2n(Cc3ccc(F)cc3)c(=O)c3ccccc3n12`, -24.6%. Take `Cc1nc(-c2ccccn2)sc1C(=O)Nc1ccc(F)cc1F`: the “inhibition” value is -20.9%. The same measure for `CN(C(=O)/C=C/c1ccccc1)C1CCS(=O)(=O)C1` (stereo not drawn): -30.1%; for `COc1ccccc1N1CCN(c2ccc(-c3ccccc3)nn2)CC1`: -12.4%; for `COc1cc(CNCc2ccccn2)ccc1OCC(=O)NC(C)(C)C`: -7.95%. As for `Cc1ccc(NS(=O)(=O)c2ccccc2)c2c1CC(C)(C)O2`, the figure is -20.3%; as for `Cc1cc(C)nc(N(C#N)C(C)C(=O)N(C)C)n1` (stereo not drawn), -20.3%; as for `Cc1cc2cc(CCNC(=O)c3cccs3)c(=O)[nH]c2cc1C`, 1.29%.
